SNCA expr inhib – inhibitors of alpha-synuclein (SNCA) gene expression | HEK-293 SNCA-luciferase knock-in, luminescence, 24 h | Potency, µM (highest dose often 57.2 µM), most hits filed as inhibitors | hit rate 0.17% among 140,000; also: nearly all actives have a fitted effect of over 45% in size
SNCA viab count – cell viability loss counter-screen. HEK-293-SNCA-luc viability, GF-AFC fluorescence, 24 h. Potency, µM (doses to about 57.1 µM), most hits filed as cytotoxic. hit rate 0.12% among 150,000; also: nearly all actives have a fitted effect of over 30% in size
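HEK-293-SNCA-luc cells (1500/well) plated 24 h, then exposed 24 h to a dilution series; GF-AFC added 30 min at 37C, fluorescence 405/540 nm; normalised to medium-only and DMSO wells, Hill fit.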
KDM5B inh – KDM5B demethylase inhibition; AID 1347165; hit rate 2.6% among 220,000; KDM5B demethylase, FDH-coupled NADH fluorescence (FDH is formaldehyde dehydrogenase); Q9UGL1; Potency, µM (top dose mostly 57.7 µM), actives largely listed as inhibitors; also: nearly all actives have a fitted effect of over 70% in size
Target sequence (Q9UGL1 whole entry, looked up): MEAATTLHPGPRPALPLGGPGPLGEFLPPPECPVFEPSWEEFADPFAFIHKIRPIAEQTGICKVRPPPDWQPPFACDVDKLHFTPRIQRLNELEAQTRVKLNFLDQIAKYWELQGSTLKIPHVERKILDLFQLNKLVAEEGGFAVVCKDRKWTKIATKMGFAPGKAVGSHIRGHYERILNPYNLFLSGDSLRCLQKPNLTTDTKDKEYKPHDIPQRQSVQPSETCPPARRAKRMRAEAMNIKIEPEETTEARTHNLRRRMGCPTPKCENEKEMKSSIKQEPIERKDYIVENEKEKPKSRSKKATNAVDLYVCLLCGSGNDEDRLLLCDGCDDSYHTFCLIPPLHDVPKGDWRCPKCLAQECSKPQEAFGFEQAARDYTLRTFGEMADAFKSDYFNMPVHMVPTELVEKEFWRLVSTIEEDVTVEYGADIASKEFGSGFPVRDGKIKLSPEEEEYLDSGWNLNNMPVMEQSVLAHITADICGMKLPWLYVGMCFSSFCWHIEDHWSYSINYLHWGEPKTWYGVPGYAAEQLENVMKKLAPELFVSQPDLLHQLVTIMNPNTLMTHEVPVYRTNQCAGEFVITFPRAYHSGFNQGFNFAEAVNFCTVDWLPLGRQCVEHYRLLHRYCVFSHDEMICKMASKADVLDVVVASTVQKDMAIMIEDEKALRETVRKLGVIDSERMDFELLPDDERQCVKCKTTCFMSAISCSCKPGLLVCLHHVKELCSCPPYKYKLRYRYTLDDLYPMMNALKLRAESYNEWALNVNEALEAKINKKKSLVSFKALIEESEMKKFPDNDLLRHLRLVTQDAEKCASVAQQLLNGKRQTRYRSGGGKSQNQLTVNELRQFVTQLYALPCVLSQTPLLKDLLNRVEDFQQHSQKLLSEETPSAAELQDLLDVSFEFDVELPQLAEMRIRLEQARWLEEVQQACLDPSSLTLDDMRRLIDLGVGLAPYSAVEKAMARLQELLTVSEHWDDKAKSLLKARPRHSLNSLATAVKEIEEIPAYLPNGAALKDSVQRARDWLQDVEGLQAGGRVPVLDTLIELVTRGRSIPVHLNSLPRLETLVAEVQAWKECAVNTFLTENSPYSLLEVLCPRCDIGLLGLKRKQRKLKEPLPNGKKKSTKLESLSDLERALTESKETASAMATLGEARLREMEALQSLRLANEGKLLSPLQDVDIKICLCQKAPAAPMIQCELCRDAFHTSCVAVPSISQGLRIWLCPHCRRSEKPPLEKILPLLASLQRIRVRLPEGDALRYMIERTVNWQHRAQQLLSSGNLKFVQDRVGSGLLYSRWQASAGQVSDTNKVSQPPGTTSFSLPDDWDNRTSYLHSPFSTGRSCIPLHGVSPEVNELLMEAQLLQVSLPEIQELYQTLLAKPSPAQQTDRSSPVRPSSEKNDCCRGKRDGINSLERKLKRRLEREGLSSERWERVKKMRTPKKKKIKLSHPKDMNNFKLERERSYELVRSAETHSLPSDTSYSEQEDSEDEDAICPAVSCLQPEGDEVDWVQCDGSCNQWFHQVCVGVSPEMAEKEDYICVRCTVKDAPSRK
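KDM5BΔAP (200 nM final) in 50 mM HEPES pH 7.5, 0.01% Tween-20 was preincubated 10 min at RT with compound over a concentration range. Substrate mix (H3K4me3 12.5 µM, α-KG 25 µM, Fe²⁺, ascorbate, NAD⁺, FDH) was added, and NADH fluorescence change over 30 min gave dose-response curves.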
IP6K1 inh – blocks human inositol hexakisphosphate kinase 1. Q92551. IP6K1 kinase, ADP-Glo luminescence, 2 h; stronger effect = lower value. activity change, % (series mostly up to about 58 µM). hit rate 0.81% among 140,000; in the data active = activity change below about -25%
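ADP-Glo luminescence measures ADP made by human IP6K1 during a 2 h RT reaction with ATP/IP6 (mix at 1.3 mM/130 uM); top library doses 57.5 and 19.1 uM final.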
IP6K1 inh cnf – confirmation of human IP6K1 inhibitors; shares compounds with IP6K1 inh; recombinant IP6K1 kinase, ADP-Glo luminescence, 2 h; Potency, µM (doses to about 49 µM), actives largely listed as inhibitors; hit rate 13% among 1,200; AID 1645852; also: nearly all actives have a fitted effect of over 65% in size
Large screens that a line does not name were inactive (follow-up assays come after a bar, where shown); ! = not confirmed by another sample. This is a sample that favours compounds with a hit; in the whole collection about 2.9% have one here. Unless noted, calls follow the shape of the dose curve; as a rule, active = well fitted curve in the direction sought with a large enough effect; inconclusive = small, poorly fitted or top-dose-only effect, or another doubt; inactive = no such curve, though single readings can be large; an effect the other way counts as inactive or inconclusive.

COc1ccc(Cn2c3c(c(=O)n2Cc2ccccc2)CCN(CC2CCOC2)C3)cc1 (centres undefined)	KDM5B inh inconclusive
COc1ccc(CN(C)Cc2ccoc2)cc1OCC(O)CN1CCCCC1 (centres undefined)	IP6K1 inh -38 | IP6K1 inh cnf inactive
C[C@]1(CO)[C@H]2Cc3sc(NC(=O)c4ccc(F)cc4)nc3[C@@H](CC(=O)NC3CC3)[C@]2(C)CC[C@H]1O	none
O=C(CSc1oc(-c2ccco2)nc1S(=O)(=O)c1ccc(Cl)cc1)c1ccc(Cl)cc1	SNCA expr inhib inconclusive, KDM5B inh inconclusive, IP6K1 inh -27 | IP6K1 inh cnf inactive
COc1ccccc1N1CCN(C(=O)CCc2ccccc2C)CC1=O	IP6K1 inh -34 | IP6K1 inh cnf inactive
CCC(=O)c1c(O)cc(O)cc1O	IP6K1 inh -29.5 (no result: KDM5B inh) | IP6K1 inh cnf inconclusive
COc1ccc(CCNC(=O)c2ccc3nnc(-c4cccc(C(F)(F)F)c4)n3c2)cc1	SNCA expr inhib inconclusive, SNCA viab count inconclusive (no result: KDM5B inh)
COc1cc(C(C)C)c(Oc2cnc(N)nc2N)cc1I	IP6K1 inh -29 (no result: SNCA expr inhib, KDM5B inh) | IP6K1 inh cnf inconclusive
Cc1ccccc1[C@@H]1CN(C(=O)CCC(=O)NC2CCCC2)C[C@H]1C(=O)O	IP6K1 inh -35.4 | IP6K1 inh cnf inactive
COC[C@H]1C[C@@H](N(C)C)[C@H](O)[C@@H]1O	IP6K1 inh -25.4 | IP6K1 inh cnf inconclusive
Fc1ccc(-c2ccnc3nc(C4CCCO4)nn23)cc1 (centres undefined)	KDM5B inh inconclusive
C[C@]1(CO)[C@H]2Cc3sc(NC(=O)c4c(F)cccc4F)nc3[C@@H](CC(=O)O)[C@]2(C)CC[C@H]1O	SNCA expr inhib inconclusive
O=S(=O)(O)c1ccc2cc(N=Nc3cc(S(=O)(=O)O)c4cccnc4c3O)ccc2c1	SNCA expr inhib inconclusive, SNCA viab count inconclusive, IP6K1 inh -51.9 (no result: KDM5B inh) | IP6K1 inh cnf inconclusive
CCc1noc(-c2ccn3c(CNC(=O)c4cccc(F)c4)nnc3c2)n1	none
COc1ccc(-c2nc(-c3c(C)noc3C)cc3cc(CN(C)C)oc23)cn1	KDM5B inh 32µM, IP6K1 inh -49 | IP6K1 inh cnf inconclusive
O=C(NC1CC1)c1nc(-c2cccc(F)c2)c2cnccn12	none
COc1ccc(-c2cc(-c3cccc(NC(C)=O)c3)cn3cncc23)cn1	KDM5B inh inconclusive
CCN(C(=O)C(NS(=O)(=O)c1cccc2nsnc12)c1ccccc1)c1ccccc1 (centres undefined)	IP6K1 inh -28 | IP6K1 inh cnf inactive
O=C(NC1CC1)c1nc(-c2cccc(C(F)(F)F)c2)c2cnccn12	none
COc1ccccc1-c1cnc(Nc2ccc3c(c2)OCCO3)c2c1CCO2	KDM5B inh 35.5µM, IP6K1 inh -25.7 | IP6K1 inh cnf inactive
CCOc1ccccc1NC(=O)Cn1nc2c3cc(F)ccc3n(Cc3cccc(C)c3)cc-2c1=O	IP6K1 inh -34 | IP6K1 inh cnf inactive
CCc1nc2c(c(-c3ccc(Cl)cc3)n1)CN(Cc1cccc(F)c1)CC2	SNCA expr inhib inconclusive, SNCA viab count inconclusive, KDM5B inh inconclusive
O=Cc1ccc(O)c(O)c1O	IP6K1 inh -33.0 (no result: KDM5B inh) | IP6K1 inh cnf inconclusive
O=C(CCCCn1c(=O)c2ccccc2n(Cc2cccc(Cl)c2)c1=O)NCc1ccc2c(c1)OCO2	IP6K1 inh -28 | IP6K1 inh cnf inactive
Cn1ncc2c(C(=O)NC3CC3)cc(-c3ccc(Cl)cc3)nc21	none (no result: KDM5B inh)
COc1ccc2c(c1)C(CN1CCN(CC(=O)OC(C)(C)C)CC1)=CC(C)(C)CO2	none (no result: SNCA expr inhib, SNCA viab count, KDM5B inh)
O=[S+]([O-])(NC1CCN(c2ccnc3ccnn23)C1)c1cccs1 (centres undefined)	none (no result: KDM5B inh)
O=C(Nc1cccnc1)c1nc2c(o1)CCN(Cc1cccc(O)c1)CC2	none
O=C(NCc1ccco1)c1cc(-c2ccccc2F)cc2c1OCCN2Cc1cccnc1	SNCA viab count inconclusive, KDM5B inh 28µM, IP6K1 inh -30 | IP6K1 inh cnf inconclusive
O=C(c1ccccc1)n1nc(-c2ccco2)nc1NCc1ccccc1Cl	KDM5B inh inconclusive, IP6K1 inh -31 | IP6K1 inh cnf inactive
O=C(NC1CC1)c1cc(-c2ccccc2F)cc2c1OCCN2Cc1cccnc1	SNCA viab count inconclusive, KDM5B inh 31.6µM, IP6K1 inh -25.7 | IP6K1 inh cnf inconclusive
Fc1ccccc1CNCc1ccc(-c2ccnc3[nH]ccc23)cc1	IP6K1 inh -42 (no result: SNCA expr inhib, KDM5B inh) | IP6K1 inh cnf inconclusive
OCCn1cc(-c2cnc3nnn(Cc4ccc5ncccc5c4)c3n2)cn1	none (no result: KDM5B inh) | IP6K1 inh cnf inactive
CCOc1cc(C(=O)Nc2ccc(-c3nc4ncccc4o3)cc2C)cc(OCC)c1OCC	IP6K1 inh -26 | IP6K1 inh cnf inactive
CCN(CC)c1ccc(CNC(=O)c2cc3c(s2)CN(C(C)C)C3)cc1	SNCA expr inhib inconclusive, KDM5B inh inconclusive
COc1ccc(NC(=O)CC2C(=O)N(c3ccccc3)C(=O)N2CCc2sccc2C)cc1 (centres undefined)	IP6K1 inh -33 | IP6K1 inh cnf inactive
Cc1cc(C)cc(NC(=O)CCCc2nc(-c3ccco3)no2)c1	IP6K1 inh -26.7 | IP6K1 inh cnf inactive
COc1ccc(CCNc2nc3c(-c4cccc(C)c4)nnn3c3ccccc23)cc1OC	SNCA viab count inconclusive, KDM5B inh inconclusive, IP6K1 inh -32 | IP6K1 inh cnf inactive
CCCCNC(=O)CN1CCN(c2ncc(NC(=O)c3ccc(Cl)cc3)cc2C(=O)O)CC1	KDM5B inh inconclusive, IP6K1 inh -59 | IP6K1 inh cnf inconclusive
O=C(c1ccc(-c2cccs2)cc1)N1CCC(C(=O)N2CCN(Cc3ccccc3)CC2)CC1	none (no result: SNCA expr inhib, SNCA viab count, KDM5B inh)
CC(C)CCNS(=O)(=O)c1ccc(N2CCCCS2(=O)=O)cc1	IP6K1 inh -30.1 | IP6K1 inh cnf inactive
COc1ccccc1CNC(=O)c1cc2cccc3c2n1CC(C)S3 (centres undefined)	SNCA expr inhib inconclusive, KDM5B inh inconclusive, IP6K1 inh -32.8 | IP6K1 inh cnf inactive
O=C(Nc1cccc(OC(F)(F)F)c1)c1cc(-c2ccc[nH]2)n[nH]1	none | IP6K1 inh cnf inconclusive
CNC(=O)c1cc(C2CC2)nc2onc(C3CCN([S+](=O)([O-])CCC(F)(F)F)C3)c12 (centres undefined)	none (no result: SNCA expr inhib, SNCA viab count, KDM5B inh)
N#CCC(=O)Nc1ccc(Oc2ccccc2)cc1	none (no result: SNCA expr inhib, SNCA viab count, IP6K1 inh)
Cc1cn2nc(C(=O)Nc3ccccc3C)cc2c(N(C)Cc2ccccc2)n1	none
COc1ccc(F)cc1-c1cccc(C(=O)NCCNC(=O)c2ccc(F)cc2)c1	none (no result: KDM5B inh)
Cc1ccc(NC(=O)CCCc2nc(-c3ccco3)no2)cc1Cl	none
O=C(C1CC1)N1CCN(c2nc3ncccc3o2)CC1	KDM5B inh inconclusive
O=C1Nc2ccccc2CN(Cc2ccccc2)C12CCNC2 (centres undefined)	KDM5B inh inconclusive
Cc1ccc(CN2C(=O)C3(c4ccccc42)N(c2ccc(C)c(C)c2)C(=O)CS3(=O)=O)cc1 (centres undefined)	none (no result: SNCA expr inhib, SNCA viab count, IP6K1 inh)

Screening results deposited in PubChem BioAssay by National Center for Advancing Translational Sciences (NCATS).
